ALDH1A1 block = blocks purified human ALDH1A1 activity | P00352 | Purified ALDH1A1, NADH fluorescence, propionaldehyde substrate | Potency, µM (doses to about 75.3 µM), for inactives: at the highest dose activity, negative = inhibition, hits mostly inhibitors | 220,000 tested, 7.3% active | AID 1030; active means well fitted inhibition curve with a large enough effect, not every such curve was filed as active; inconclusive means small, poorly fitted or top-dose-only effect, or another doubt; inactive means no such curve, though single readings can be large or run the other way;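 further: potency means the concentration at half of the fitted maximal effect; plate controls were no enzyme wells and a reference inhibitor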
Target sequence (P00352 whole entry, looked up): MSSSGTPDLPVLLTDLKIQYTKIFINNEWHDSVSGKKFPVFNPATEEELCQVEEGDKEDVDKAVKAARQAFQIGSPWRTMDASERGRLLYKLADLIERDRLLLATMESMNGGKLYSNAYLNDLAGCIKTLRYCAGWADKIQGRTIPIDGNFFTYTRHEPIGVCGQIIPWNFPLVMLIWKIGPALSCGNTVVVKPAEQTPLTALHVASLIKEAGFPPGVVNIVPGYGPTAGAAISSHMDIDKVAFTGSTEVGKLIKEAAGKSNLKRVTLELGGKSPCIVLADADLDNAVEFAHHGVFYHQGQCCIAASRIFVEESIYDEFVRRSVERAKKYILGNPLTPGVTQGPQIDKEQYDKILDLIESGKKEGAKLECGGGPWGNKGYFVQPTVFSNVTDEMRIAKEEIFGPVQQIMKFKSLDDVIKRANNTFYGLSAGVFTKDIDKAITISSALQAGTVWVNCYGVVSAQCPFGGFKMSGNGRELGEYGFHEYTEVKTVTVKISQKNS
NPSR antagonist = neuropeptide S receptor (human) antagonism, cAMP; Q6W5P4; CHO-NPSR cells, cAMP TR-FRET, antagonist mode; Potency, µM (titrated, usually from 38.3 µM), for the others: at the top dose activity change, negative = inhibition, actives largely listed as inhibitors; 220,000 tested, 1% active; AID 1461; further: potency means the concentration at half of the fitted maximal effect; nearly all actives have a fitted effect of over 50% in size
IMPase inh = cell-permeable inhibitors of inositol monophosphatase (IMPase); P97697; CHO-M1 cells, IP1 accumulation, HTRF TR-FRET ratio; inhibition (IP1 accumulation), % at 46.1 µM; 120,000 tested, under 10 active; active means well fitted curve in the direction sought with a large enough effect in the signal ratio, not every such curve was filed as active; inconclusive means small, poorly fitted or top-dose-only effect, or a change in a side signal; inactive means no such curve, though single readings can be large or run the other way; the % refers to the signal ratio;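 further: cells stimulated with carbachol in lithium chloride buffer; plate controls were DMSO basal wells for no effect and reference inhibitor wells for full effect; higher means more IMPase inhibition seen as more IP1 and lower FRET ratio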
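Carbachol-driven Gq signalling in CHO-M1 cells (2000/well) generates IP1. Compounds that block IMPase raise IP1 and so reduce the FRET signal from Eu-anti-IP1 and d2-IP1 after a 10 min room-temperature lysis.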
IMPase Li cell = IMPase inhibition in cells with lithium potentiation; CHO-M1 cells, IP1 TR-FRET (IP-One), carbachol + lithium; 210,000 tested, 0.35% active; Potency, µM (doses to about 59.4 µM), for inactives: top-dose activity, negative = IMPase inhibition, actives largely listed as inhibitors;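 further: IP1 builds up when IMPase is blocked and the TR-FRET signal falls; potency means the concentration at half of the fitted maximal effect; plate controls were basal vehicle for no effect and high inhibitor control for full effect; nearly all actives have a fitted effect of over 50% in size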
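CHO-M1, 2000 cells/well, 16–30 h culture; cpd + low Li+, 30 min 37C; lysis with d2-IP1/Eu-anti-IP1 Ab, 10 min RT; TR-FRET 665/620 ratio and 620 channel; AC50 via Hill.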
HPGD inh = inhibitors of human 15-hydroxyprostaglandin dehydrogenase (HPGD). purified HPGD, NADH fluorescence kinetic, PGE2 substrate. Potency, µM, without a hit: top-dose activity change, negative = inhibition, hits mostly inhibitors. 150,000 tested, 4.3% active. AID 894; active means well fitted inhibition curve with a large enough effect, not every such curve was filed as active; inconclusive means small, poorly fitted or top-dose-only effect, or another doubt; inactive means no such curve, though single readings can be large or run the other way; further: potency means the concentration at half of the fitted maximal effect
Target sequence (P15428 whole entry, looked up): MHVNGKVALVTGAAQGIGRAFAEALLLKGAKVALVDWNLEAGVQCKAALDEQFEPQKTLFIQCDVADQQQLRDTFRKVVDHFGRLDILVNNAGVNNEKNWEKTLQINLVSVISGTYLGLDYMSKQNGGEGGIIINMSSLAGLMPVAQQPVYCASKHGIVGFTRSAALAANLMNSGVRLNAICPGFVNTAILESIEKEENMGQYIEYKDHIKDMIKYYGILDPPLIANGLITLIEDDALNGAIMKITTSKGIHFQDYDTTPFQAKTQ
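20 nM HPGD preincubated 15 min at room temperature with compound in 50 mM Tris-HCl pH 8, 0.01% Tween 20. Started with 1 mM NAD+ and 30 uM prostaglandin E2; NADH fluorescence (360/450 nm) read 5 times over 30-s intervals, last minus first.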
PNC assembly inh = inhibitors of perinucleolar compartment assembly. PC3M PTB-GFP, PNC prevalence imaging, 16 h; active compounds read low. activity change (PNC), negative = inhibition, % at 10 µM. 140,000 tested, 3.1% active. AID 2417;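 active means readout at or below -70, meaning at least 70% loss of cells showing the perinucleolar compartment, a nuclear body marking cancer cells; inconclusive means readout between -30 and a set limit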;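 further: plate controls were DMSO wells for no effect and camptothecin positive control wells for full effect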
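Read-out is percentage of cells bearing a perinucleolar compartment, from automated 20x imaging of fixed, Hoechst-stained PC3M PTB-GFP cells. Cells were seeded 4 h, then exposed 16 h to compound (23 nl of library stock) in duplicate plates.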
* hit, by the source's call; ? = inconclusive; / = not tested or not shown; [ ] = remark or other dose. A selection: hits, their analogues and other compounds. The true share with any hit is near 11%. Unless noted, the call rests on the fitted dose curve; in most records, active means well fitted curve in the direction sought with a large enough effect; inconclusive means small, poorly fitted or top-dose-only effect, or another doubt; inactive means no such curve, though single readings can be large; an effect the other way counts as inactive or inconclusive. Unless noted, on the % scale 0 is the no-effect control and ±100 the full control effect.

SMILES	ALDH1A1 block	NPSR antagonist	IMPase inh	IMPase Li cell	HPGD inh	PNC assembly inh
CNC(=O)C1C(=S)NC(N)=C(C#N)C1c1ccccc1 (stereo not drawn)	18µM*	11%[46.1 µM]	3	26%[38.3 µM]	-8%	-4
CCc1nc(-c2ccc(C)nc2OC)no1	-1%	-1%[46.1 µM]	16	12%[38.3 µM]	-1%	-7
Cn1nnnc1SC1CC(=O)N(c2ccccc2)C1=O (stereo not drawn)	1.6µM*	6%	/	4%	/	/
COCCN=C1Sc2nc3c(C)cccc3cc2CN1Cc1ccco1	3.5µM*	-18%[46.1 µM]	5	-16%[38.3 µM]	22µM*	4
O=C(Nc1ccccc1C(F)(F)F)c1cc(-c2ccccc2O)on1	-3%	-8%[46.1 µM]	2	-2%	-16%	-100*
O=C1CCCC2=C1C(c1ccc(Br)cc1)c1c([nH]c(=S)[nH]c1=O)N2 (stereo not drawn)	?	-9%[46.1 µM]	2	10%[38.3 µM]	7.1µM*	-13
Cc1c(-c2ccccc2)nc2c(Cl)cccc2c1C(=O)OCC(=O)c1ccc(F)cc1	/	/	2	/	/	/
CC1CCN(c2c(NCC3CCC(C(=O)N4CCCCC4)CC3)c(=O)c2=O)CC1 (stereo not drawn)	-8%	?	1	-6%[38.3 µM]	0.5µM*	11
Cn1cccc1CC(=O)NNC(=S)Nc1ccccc1Cl	?	1%	/	1%	11µM*	65
Cc1cc(C)cc(NC(=O)NC(C)C2CCCO2)c1 (stereo not drawn)	2%	-14%	/	-6%	/	/
COc1cccc(NC(=O)CSc2nc(O)c(C/C=C/c3ccccc3)c(=O)[nH]2)c1	/	/	-1	/	/	/
CCn1c(SCC(=O)c2ccc(C)cc2)nnc1-c1ccncc1	?	-12%[46.1 µM]	5	14%[38.3 µM]	32µM*	-2
COc1ccc(CCNC(=O)CSc2cccc3cccnc23)cc1OC	8%	2%	/	1%	/	/
CCc1ccc(OCC(=O)Nc2ccc3c(c2)c2ccccc2n3CC)c(Br)c1	/	/	1	/	/	/
O=C(c1cnn2c(C(F)(F)F)cc(-c3cccs3)nc12)N1CCOCC1	?	17%	/	1%	/	/
CCOC(=O)c1c(C)[nH]c(=S)c(C#N)c1-c1ccc(Cl)cc1	?	-7%	/	-3%	-16%	-108*
CC1(C)CC(=O)C2=C(C1)OC1=C(C2)C(=O)CC(C)(C)C1	18µM*	7%	/	-4%	-18%	22
O=C(c1cc2cc(Br)ccc2o1)N1CCCCC1	22µM*	11%	/	1%	/	/
N#C/C(=C\c1ccccc1)C(=O)Nc1cc(S(=O)(=O)N2CCOCC2)ccc1N1CCCC1	-13%	-15%[46.1 µM]	-3	/	/	6
O=[N+]([O-])c1cc(S(=O)(=O)Nc2cccc(C(F)(F)F)c2)ccc1-n1nnc2ccccc21	?	5%[46.1 µM]	3	41%[38.3 µM]	32µM*	3
O=C(NCC1CCCO1)C(c1cccs1)N(Cc1cccs1)C(=O)Cn1nnc(-c2cccs2)n1 (stereo not drawn)	8.9µM*	-3%[46.1 µM]	?	15%	-13%	88
O=C(/C=C/c1ccco1)NC(=S)Nc1cccc([N+](=O)[O-])c1	0%	-16%	/	2%	18µM*	?
O=C(CSc1nc(-c2ccco2)cc(C(F)(F)F)n1)N1CCN(c2ccc(Cl)cc2)CC1	-10%	-11%[46.1 µM]	-13	7%	-22%	-27
CC(NC(=O)C1CCCN(S(=O)(=O)c2cccs2)C1)c1ccccc1 (stereo not drawn)	?	12%[46.1 µM]	-1	46%[38.3 µM]	-12%	-22
Cc1ccc(C(=O)CCNc2ccccc2)o1	16µM*	-3%[46.1 µM]	9	-21%[38.3 µM]	-4%	-17
SMILES	ALDH1A1 block	NPSR antagonist	IMPase inh	IMPase Li cell	HPGD inh	PNC assembly inh
CC(O)CCC(=O)NNC1=CC(=O)CC(C)(C)C1 (stereo not drawn)	5%	-4%	/	1%	/	/
Cc1c(C(=O)N2CCCC2)sc(NC(=O)c2ccccc2)c1C#N	2%	-3%	-4	-3%	?	21
Cn1c(=S)n(C)c2ccccc21	8%	30%	/	-10%	/	/
COc1ccccc1Oc1c(C)oc2c(CN3CCN(C)CC3)c(O)ccc2c1=O	?	6%[46.1 µM]	-10	-18%[38.3 µM]	?	-2
O=C(c1ccccc1)c1cccs1	5%	17%	/	-2%	/	/
COc1ccccc1NC(=O)C(C)Sc1nnnn1C (stereo not drawn)	8.9µM*	-2%[46.1 µM]	2	-1%[38.3 µM]	-4%	-20
COc1ccc(C(=O)C[n+]2ccccc2C)cc1	-6%	19%	/	-9%	-12%	-20
Cc1cn2c(-c3ccncc3)nnc2s1	?	-3%[46.1 µM]	-10	-14%[38.3 µM]	?	54
CC1CCC(C(C)C)C2=C1C(C#N)(C#N)C(C#N)(C#N)C(c1ccccc1)N2 (stereo not drawn)	10µM*	?	24	-6%[38.3 µM]	-13%	-8
Clc1ccc(CSc2ccc(-c3ccco3)nn2)cc1	-5%	-19%	/	12%	/	/
Cc1nnc(NC(=O)c2ccc3c(c2)C(=O)N(CC2CCCO2)C3=O)s1 (stereo not drawn)	?	-14%[46.1 µM]	-2	1%[38.3 µM]	-2%	-90*
CC(=O)Nc1ccc(Nc2c([N+](=O)[O-])c(=O)n(-c3ccccc3)c3ccccc23)cc1	10µM*	-6%	/	5%	/	/
O=C(c1cc([N+](=O)[O-])ccc1N1CCCC1)N1CCCCC1	-1%	-10%	/	-3%	/	/
COc1cccc(N2CCN(C(=O)c3ccc4nc(N5CCCCC5)sc4c3)CC2)c1	?	-4%[46.1 µM]	13	9%[38.3 µM]	?	-13
COc1ccc(S(=O)(=O)N2CCC(C(=O)N3CCCC3)CC2)cc1Cl	-2%	2%[46.1 µM]	2	8%[38.3 µM]	-9%	21
O=C(NC(=S)Nc1ccc(Cc2ccncc2)cc1)c1ccccc1Cl	?	-11%[46.1 µM]	3	/	/	55
CCc1ccccc1NC(=O)c1nnn(CC(=O)Nc2cccc(C)c2C)c1N	?	?	?	10µM*	?	21
O=C(C1CCCO1)N1CCN(c2c3c(nc4cc(-c5ccc(F)cc5)nn24)CCC3)CC1 (stereo not drawn)	22µM*	-23%[46.1 µM]	-2	-1%[38.3 µM]	?	-23
CCOC(=O)N1CCN(C(=O)C2CCCN(Cc3nc(-c4ccc(Cl)cc4)oc3C)C2)CC1 (stereo not drawn)	?	-9%[46.1 µM]	-2	2%[38.3 µM]	-9%	-100*
CN(C)c1ccnc2sc3c(SCc4ccc(Cl)cc4)ncnc3c12	1%	?	-3	-15%	16µM*	21
Cc1[nH]c2ccccc2c1C(=O)CSc1nc2cc(S(=O)(=O)N3CCCCC3)ccc2o1	-10%	-29%[46.1 µM]	-4	9%[38.3 µM]	-3%	?
Cc1cc(NC(=O)c2cc3n(n2)C(C(F)(F)F)CC(c2ccco2)N3)n(-c2ccccc2)n1 (stereo not drawn)	-7%	-10%[46.1 µM]	-5	0%	-10%	2
COc1ccc(CNC(=O)c2ccc3c(c2)NC(=O)C(C)S3)cc1 (stereo not drawn)	10µM*	-8%	/	/	/	/
O=S(=O)(c1ccc(-c2csc(-c3cccnc3)n2)cc1)N1CCCCC1	?	?	?	5%	28µM*	-23
CC(C)(C)NC(=O)C(=O)NNC(=O)COc1ccccc1	0%	17%	/	-8%	-12%	25
